Reference: PubChem BioAssay AID485288 (Southern Research Specialized Biocontainment Screening …, 2010)
Results with a measured potency or affinity are listed apart. Calls of active or inactive are those of the source. No rule for the calls is given here.

Molecular target: Large T antigen (Simian virus 40) (UniProt P03070)
Assay: SV40 large T antigen ATPase inhibitors, SAR follow-up, biochemical, ADP-Hunter detection, purified TAg, synthesized compounds, set 3 (AID 485288)

Chain of Large T antigen (Simian virus 40) (P03070 whole entry, looked up): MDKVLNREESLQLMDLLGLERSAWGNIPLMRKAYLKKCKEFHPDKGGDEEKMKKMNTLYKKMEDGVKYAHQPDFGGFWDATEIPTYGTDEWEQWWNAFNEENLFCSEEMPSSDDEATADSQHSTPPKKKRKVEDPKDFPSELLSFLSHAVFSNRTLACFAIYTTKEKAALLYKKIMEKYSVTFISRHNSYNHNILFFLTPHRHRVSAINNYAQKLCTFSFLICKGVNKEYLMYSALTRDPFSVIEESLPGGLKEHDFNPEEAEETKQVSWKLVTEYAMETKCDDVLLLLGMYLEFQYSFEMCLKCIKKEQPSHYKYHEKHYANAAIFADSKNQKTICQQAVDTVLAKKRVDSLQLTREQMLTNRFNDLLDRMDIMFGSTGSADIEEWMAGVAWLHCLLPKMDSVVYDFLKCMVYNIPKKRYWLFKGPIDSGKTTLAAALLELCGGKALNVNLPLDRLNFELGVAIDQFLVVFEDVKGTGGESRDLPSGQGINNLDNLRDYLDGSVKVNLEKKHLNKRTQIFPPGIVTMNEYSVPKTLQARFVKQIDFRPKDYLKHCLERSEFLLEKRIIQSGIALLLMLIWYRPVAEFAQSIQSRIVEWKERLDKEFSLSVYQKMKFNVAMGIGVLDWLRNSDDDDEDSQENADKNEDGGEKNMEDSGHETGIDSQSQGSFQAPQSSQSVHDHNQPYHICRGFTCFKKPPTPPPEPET

CC(C)(c1nnnn1-c1ccccc1)N1CCOCC1
outcome: inactive

FC(F)(c1nnnn1-c1ccccc1)c1nnc2ccccn12
outcome: inactive

Cc1ccccc1-n1nnnc1C(C)(C)N1CCCC1
outcome: inactive

Oc1ccccc1Cc1ccccc1O
outcome: inactive

Oc1ccc(Cl)cc1Cc1cc(Cl)ccc1O
outcome: inactive

CC(C)(c1ccc(O)cc1)c1ccc(Cl)cc1
outcome: inactive

CC(=O)c1cc(C(C)(C)c2ccc(O)cc2)cc(C(C)=O)c1O
outcome: inactive

Cc1ccc(-n2nnnc2C(C)(C)N2CCCCC2)cc1
outcome: inactive

CC(C)(c1nnnn1-c1ccc(Cl)cc1)N1CCN(C(=O)c2ccco2)CC1
outcome: inactive
